Data as given in PubChem BioAssay AID977607 (Broad Institute, 2014).
The campaign covered roughly 1,500 compounds. About 460 (31%) were called active. About 1% were inconclusive and are not listed.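 How the source made its calls: active means curve reaches 40% activation over neutral controls at an AC40 no higher than the top valid tested concentration; inconclusive means no clear call, values can overlap the other calls; inactive means signal moving opposite to the expected increase, and the rest.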 Only a sample is shown. Entries with a potency or affinity are not part of this list.

experiment: activators of glucose-dependent insulin secretion, dose response, cell-based, INS-1E, Gaussia luciferase, luminescence, cherry-pick, set 2 (AID 977607); conditions: INS-1E GLuc insulin secretion reporter, 2-3 h, stronger effect = higher value; at 35 µM, 100% = signal doubled over neutral wells unless noted;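 further: 0% = median of the plate neutral control wells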

Max activation, inactive:
CCOc1nc(CC(C)C)c2c(c1C#N)CC(C)(C)OC2 -26.5%
O=C(NN(Cc1ccccc1)Cc1ccccc1)c1ccccc1 23.7% [at 1.2 µM, 100% = signal doubled over neutral wells]
O=C(c1cc(-c2ccccc2)nc2ccccc12)N1CCCC1 -13.5% [at 11 µM, 100% = signal doubled over neutral wells]
Cn1cc(C(=O)NCC(=O)Nc2ccccc2Br)cn1 -16.7% [at 0.135 µM, 100% = signal doubled over neutral wells]
COc1ccc(CC(=O)c2ccc(OC)c(OC)c2)cc1 18.3% [at 0.0016 µM, 100% = signal doubled over neutral wells]
COc1cc2ccc(C(C)=O)cc2cc1OC 29.7% [at 0.0016 µM, 100% = signal doubled over neutral wells]
COc1ccc(C(C)=O)cc1CSCc1cc(C(C)=O)ccc1OC 10.8%
CC(C)c1ccc2oc(=O)cc(CN3CCCCC3)c2c1 -12.8%
Cc1cc2oc(=O)cc(CN3CCOCC3)c2c(C)c1Cl -12.4% [at 0.0016 µM, 100% = signal doubled over neutral wells]
COc1ccc(-c2cc(C(F)(F)F)n3nc(C(=O)O)cc3n2)cc1OC 13.4%
Cc1ccccc1Cc1c(C)nc2c(C(=O)NCc3ccco3)cnn2c1C -44.9%
C[C@H]1[C@@H](c2ccccc2)Oc2c(Cl)cccc2S(=O)(=O)N1C -29.7% [at 11 µM, 100% = signal doubled over neutral wells]
CCN1CCN(c2nnc(-c3ccccc3)c3ccccc23)CC1 13.4% [at 0.135 µM, 100% = signal doubled over neutral wells]
COC(=O)Cn1cc(C#N)c2ccccc21 43% [at 0.42 µM, 100% = signal doubled over neutral wells]
CN(C)C(=O)c1ccc(-c2ccc([C@@H]3[C@@H](CO)N4C(=O)CN(C(=O)C5CC5)C[C@@H]34)cc2)cc1 31.8% [at 0.046 µM, 100% = signal doubled over neutral wells]
C/C=C1\COC(C(=O)NCc2ccccc2)(C(F)(F)F)C=C1C=C(C)C (configuration not stated) -29.1%
CN(c1ccc(F)cc1)S(=O)(=O)c1ccc(Cl)c(C(=O)NCC2CCCO2)c1 (configuration not stated) -19.1%
CN(C(=O)[C@H]1O[C@@H](n2cnc(C(N)=O)n2)[C@H](O)[C@@H]1O)c1ccccc1 -24.3% [at 1.2 µM, 100% = signal doubled over neutral wells]
CN1CCSc2ccc(C(=O)Nc3cccc(F)c3)cc21 -34.2%
Cc1nc2c(c(N3CCOCC3)n1)OCC(=O)N2 52.8%
COc1cc(C2N(C)CCC3(OCCO3)C2(C)C)cc(OC)c1OC (configuration not stated) -12.6% [at 0.0016 µM, 100% = signal doubled over neutral wells]
CCSc1nnc2ccc(-c3cccs3)nn12 23.8%
COc1ccc(-c2nnc3sc(-c4ccco4)nn23)cc1OC -14.1% [at 0.046 µM, 100% = signal doubled over neutral wells]
CC/C(O)=C1\C(=O)CC(c2ccccc2)CC1=NC(C)C (configuration not stated) -12.6% [at 1.2 µM, 100% = signal doubled over neutral wells]
CCN(CC)CCn1c(=N)n(CC(O)COc2ccccc2)c2ccccc21 (configuration not stated) -13.8% [at 3.8 µM, 100% = signal doubled over neutral wells]
Cc1ccc(C(CC(=O)O)NC(=O)c2ccc(S(=O)(=O)N3CC(C)OC(C)C3)cc2)cc1 (configuration not stated) -15.8% [at 0.42 µM, 100% = signal doubled over neutral wells]
CCOC1=C2[C@H](c3ccc(C)cc3)N(S(=O)(=O)c3ccc(C)cc3)C[C@H]2n2c(=O)n(-c3ccccc3)c(=O)n2C1 -23.2% [at 0.005 µM, 100% = signal doubled over neutral wells]
CNc1nc(N)c(C(=O)C(C)(C)C)s1 27.9% [at 11 µM, 100% = signal doubled over neutral wells]
CC1(C)Cc2c(c(-c3ccco3)nc3n[nH]c(N)c23)CO1 25% [at 0.135 µM, 100% = signal doubled over neutral wells]
CN=C1c2ccccc2CN1c1cccc(C(=O)OC)c1 14.7%
O=S(=O)(c1ccc(NCCCO)nc1)N1CCOCC1 -14.1% [at 0.015 µM, 100% = signal doubled over neutral wells]
COC(=O)c1c(C)oc(C)c1S(=O)(=O)Nc1ccc(C(C)C)cc1 -24.4%
Cc1ccc(-c2cnc3cccnn23)cc1F 39% [at 0.015 µM, 100% = signal doubled over neutral wells]
COC(=O)c1ccc(Oc2ccc(C(F)(F)F)cn2)cc1 -19.1% [at 0.135 µM, 100% = signal doubled over neutral wells]
Cc1nc2c(-c3ccc(F)cc3)cnn2c2c1CCC2 -15.5% [at 0.0016 µM, 100% = signal doubled over neutral wells]
COC(=O)C[C@@H]1C=C[C@H](NC(=O)Cc2ccccn2)[C@@H](CO)O1 -17.5% [at 0.015 µM, 100% = signal doubled over neutral wells]
COCCNC(=O)CCCn1c(=O)c2ccccc2n(Cc2ccccc2C#N)c1=O -20.3% [at 0.015 µM, 100% = signal doubled over neutral wells]
CCc1c(C(=O)Nc2ccc(C)c(C)c2)[nH]c(C)c1C(C)=O -21.4% [at 11 µM, 100% = signal doubled over neutral wells]
COc1ccc(S(=O)(=O)N2CCC(C(=O)NCc3ccccn3)CC2)cc1OC 32.9% [at 3.8 µM, 100% = signal doubled over neutral wells]
CCN(c1ccccc1)S(=O)(=O)c1ccc(OC)c(OC)c1 12.1%
COc1ccc(N2CCN(S(=O)(=O)c3ccc(-c4cc(C)no4)s3)CC2)cc1 -17.8% [at 0.135 µM, 100% = signal doubled over neutral wells]
COc1ccc(CN(C)C(=O)c2cc(-c3ccc(OC)c(OC)c3)nc3ccccc23)c(OC)c1 -23.5%
COc1ccc(-c2cc(C(=O)N(C)Cc3ccc(OC)c(OC)c3OC)c3ccccc3n2)cc1OC 13.2% [at 11 µM, 100% = signal doubled over neutral wells]
c1cn2cc(-c3ccc(CN4CCOCC4)cc3)ccc2n1 -25.5% [at 3.8 µM, 100% = signal doubled over neutral wells]
O=c1[nH]c2cc(Cl)ccc2n(CCNc2ncc(C(F)(F)F)cc2Cl)c1=O -28.9% [at 3.8 µM, 100% = signal doubled over neutral wells]
COc1ccc(-c2cc3nc4ccccc4n3c(N)c2C#N)cc1 -29% [at 0.135 µM, 100% = signal doubled over neutral wells]
O=C(O)c1ccc(-c2nc(-c3ccccc3)c(-c3cccs3)[nH]2)cc1 6.45% [at 1.2 µM, 100% = signal doubled over neutral wells]
COc1ccc(-c2ocnc2C(=O)Nc2ccc(N3CCOCC3)cc2N2CCOCC2)cc1OC -29.2%
COc1ccc(C2CC(c3ccc(OC)c(OC)c3)=NN2C(=O)c2ccccc2)cc1 (configuration not stated) -8.01% [at 0.0016 µM, 100% = signal doubled over neutral wells]
O=c1c2ccccc2c(-c2ccccc2)nn1-c1ccccn1 -14.4%
COc1ccccc1Cn1c(=O)oc2ccccc21 -27.7% [at 0.005 µM, 100% = signal doubled over neutral wells]
COc1ccc(CNC(=O)C2Cc3c(-c4cccc(F)c4)ccnc3O2)cc1OC (configuration not stated) -18.6% [at 0.015 µM, 100% = signal doubled over neutral wells]
COc1cc2c3nnc(-c4ccccc4)c-3cn(Cc3ccccc3F)c2cc1OC -22.1% [at 0.135 µM, 100% = signal doubled over neutral wells]
FC(F)(F)c1ccc(Cl)c(-n2c(Cc3cccs3)n[nH]c2=S)c1 -14.3% [at 0.005 µM, 100% = signal doubled over neutral wells]
COc1ccc(/C=C2/SC(=O)N(NS(=O)(=O)c3ccccc3)C2=S)cc1OC -21.6% [at 0.015 µM, 100% = signal doubled over neutral wells]
CC1(C)CCCC(C)(C)N1CC(O)COCCOc1ccc(Br)cc1 (configuration not stated) -12.4%
CCS(=O)(=O)c1nc(S(=O)(=O)c2ccc(C)cc2)c(N2CCC(O)CC2)s1 -18.3% [at 0.42 µM, 100% = signal doubled over neutral wells]
